Source: PubChem BioAssay AID1028 (SRMLSC, 2008)
Results with a measured potency or affinity are listed apart.

target: diphosphomevalonate decarboxylase (Streptococcus pneumoniae D39) (UniProt Q9FD53); experiment: S. pneumoniae DPM-DC inhibition retest, confirmation, biochemical, cuvette format, coupled NADH fluorescence (AID 1028); conditions: purified DPM-DC, rate, at 50 µM, hits give high values

inhibition, inactive:
COc1ccccc1-c1nc2ccccc2o1 6.39%, COc1ccc2oc(-c3cccc([N+](=O)[O-])c3)nc2c1 7.59%, CCN(CC)C(=O)c1ccccc1-n1sc2ccccc2c1=O 14.9%, c1ccc(-c2nc3ccccc3o2)cc1 2.96%, Cc1ccc(C)c(-c2nc3cccc(N)c3o2)c1 -0.39%, COc1ccc(OC)c(-c2nc3cc(N)ccc3o2)c1 10.3%, Cc1ccc(-c2nc3ccccc3o2)cc1 7.2%, COc1ccccc1-c1nc2cc(N)ccc2o1 14.5%, Cc1ccc(C)c(-c2nc3ccc(N)cc3o2)c1 13%, CN(C)C(=O)c1ccccc1-n1sc2ccccc2c1=O 16.7%, Cc1ccccc1-c1nc2ccccc2o1 1.75%, Nc1ccc2oc(-c3ccc(F)cc3)nc2c1 13.4%, Nc1ccc2oc(-c3ccc(Cl)cc3)nc2c1 12.8%, COc1ccc2oc(-c3cccc(N)c3)nc2c1 -0.79%, COc1ccc2oc(-c3ccc([N+](=O)[O-])cc3)nc2c1 1.63%, COc1ccc2oc(-c3cc(C)ccc3C)nc2c1 2.66%, COc1ccc2nc(-c3ccncc3)oc2c1 4.83%, CCCN(CCC)C(=O)c1ccccc1-n1sc2ccccc2c1=O 14.3%, COc1ccc2oc(-c3ccncc3)nc2c1 -0.2%, Clc1cccc(-c2nc3ccccc3o2)c1 1.68%
